# Experimental data as given in PubChem BioAssay (NCATS).
# Records with an inconclusive call do not appear. A call without a number means that no potency is given here. Activity calls are given as the source filed them. Unless noted, the call rests on the fitted dose curve; in most records, active means well fitted curve in the direction sought with a large enough effect; inconclusive means small, poorly fitted or top-dose-only effect, or another doubt; inactive means no such curve, though single readings can be large; an effect the other way counts as inactive or inconclusive.
# How the values were obtained:
# [1] = Quantitative high throughput screen for delayed death inhibitors of the malarial parasite plastid, 48 hour incubation (AID 488752); further: nearly all actives have a fitted effect of over 65% in size
# How it was run: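 Erythrocytes infected with firefly luciferase-expressing P. falciparum (2% hematocrit, 0.1% parasitemia) cultured with compound for 48 h at 37 C, 5% CO2, in RPMI 1640/0.5% Albumax. Growth inhibition read as loss of luminescence.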
# [2] = biological target: M-phase phosphoprotein 8 (Homo sapiens) (UniProt Q99549); test: qHTS Validation Assay for Inhibitors for MPP8 Chromodomain Interactions with Methylated Histone Tails (AID 488949);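 further: AlphaScreen signal from MPP8 chromodomain bound to biotinylated H3K9me3 peptide; top concentration of the series differs between compounds; nearly all actives have a fitted effect of over 55% in size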
# Chain of M-phase phosphoprotein 8 (Homo sapiens) (Q99549 whole entry, looked up): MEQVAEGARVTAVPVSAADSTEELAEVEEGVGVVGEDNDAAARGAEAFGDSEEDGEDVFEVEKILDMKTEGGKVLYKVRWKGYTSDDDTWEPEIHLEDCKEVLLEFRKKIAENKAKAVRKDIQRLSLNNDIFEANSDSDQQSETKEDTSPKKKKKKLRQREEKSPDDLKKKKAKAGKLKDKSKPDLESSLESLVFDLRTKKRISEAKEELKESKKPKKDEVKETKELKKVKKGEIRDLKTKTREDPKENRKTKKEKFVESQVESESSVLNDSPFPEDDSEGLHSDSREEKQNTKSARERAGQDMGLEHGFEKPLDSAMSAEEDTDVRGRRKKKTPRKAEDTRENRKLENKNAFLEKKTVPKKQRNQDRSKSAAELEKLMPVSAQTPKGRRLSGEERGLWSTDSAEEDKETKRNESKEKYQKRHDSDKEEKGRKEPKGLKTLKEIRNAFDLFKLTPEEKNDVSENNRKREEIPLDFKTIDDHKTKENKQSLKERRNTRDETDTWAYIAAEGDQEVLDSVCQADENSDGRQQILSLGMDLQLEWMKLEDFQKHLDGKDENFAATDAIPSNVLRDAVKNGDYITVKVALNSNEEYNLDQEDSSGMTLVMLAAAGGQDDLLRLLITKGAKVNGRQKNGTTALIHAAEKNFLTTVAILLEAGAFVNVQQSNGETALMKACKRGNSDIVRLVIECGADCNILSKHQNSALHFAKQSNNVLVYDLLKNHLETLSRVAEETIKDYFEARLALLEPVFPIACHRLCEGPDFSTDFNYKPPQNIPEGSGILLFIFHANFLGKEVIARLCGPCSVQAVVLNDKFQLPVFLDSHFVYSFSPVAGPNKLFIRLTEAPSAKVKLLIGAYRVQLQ
# How it was run: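 MPP8 (50 nM) was preincubated with biotinylated H3(1-18)K9me3 peptide (50 nM) in PBS pH 7.4, 0.01% Tween-20 for 30 min at room temperature, then with compounds for 30 min; binding was detected by AlphaScreen.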
# [3] = biological target: Transient receptor potential cation channel subfamily V member 1 (Homo sapiens) (UniProt Q8NER1); test: HTS Assay for Compounds that Act as Enhancers of the Vanilloid Receptor 1 (AID 488979)
# Chain of Transient receptor potential cation channel subfamily V member 1 (Homo sapiens) (Q8NER1 whole entry, looked up): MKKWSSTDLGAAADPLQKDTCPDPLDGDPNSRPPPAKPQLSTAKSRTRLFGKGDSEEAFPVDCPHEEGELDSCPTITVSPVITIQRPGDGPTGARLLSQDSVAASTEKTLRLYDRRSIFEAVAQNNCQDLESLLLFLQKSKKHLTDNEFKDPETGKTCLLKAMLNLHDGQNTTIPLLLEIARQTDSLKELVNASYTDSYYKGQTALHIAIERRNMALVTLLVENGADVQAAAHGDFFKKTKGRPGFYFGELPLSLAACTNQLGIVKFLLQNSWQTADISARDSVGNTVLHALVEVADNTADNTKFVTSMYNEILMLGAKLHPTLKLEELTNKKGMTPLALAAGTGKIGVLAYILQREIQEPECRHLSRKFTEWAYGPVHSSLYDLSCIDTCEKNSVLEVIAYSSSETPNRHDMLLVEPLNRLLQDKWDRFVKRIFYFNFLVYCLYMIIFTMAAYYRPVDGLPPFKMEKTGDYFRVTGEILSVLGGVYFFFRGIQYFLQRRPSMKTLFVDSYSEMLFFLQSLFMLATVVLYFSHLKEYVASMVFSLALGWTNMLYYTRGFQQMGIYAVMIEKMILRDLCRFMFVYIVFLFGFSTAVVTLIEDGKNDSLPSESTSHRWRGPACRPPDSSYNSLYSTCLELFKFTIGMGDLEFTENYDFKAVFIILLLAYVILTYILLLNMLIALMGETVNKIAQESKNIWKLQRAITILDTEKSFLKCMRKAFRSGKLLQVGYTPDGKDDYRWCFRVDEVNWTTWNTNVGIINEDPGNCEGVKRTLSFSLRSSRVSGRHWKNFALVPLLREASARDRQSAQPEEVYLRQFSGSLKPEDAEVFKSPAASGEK
# How it was run: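 TRPV1-expressing cells loaded with Fluo-8 calcium dye; compounds added and calcium influx read kinetically for 3 min (agonist phase), then capsaicin at EC20 added and read 2 min more for enhancement. Fluorescence ex 480/em 520 nm.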
# [4] = biological target: Thyrotropin receptor (Homo sapiens) (UniProt P16473); test: qHTS Assay for Antagonists of the Thyroid Stimulating Hormone Receptor (AID 488980); further: series mostly up to about 58 µM
# Chain of Thyrotropin receptor (Homo sapiens) (P16473 whole entry, looked up): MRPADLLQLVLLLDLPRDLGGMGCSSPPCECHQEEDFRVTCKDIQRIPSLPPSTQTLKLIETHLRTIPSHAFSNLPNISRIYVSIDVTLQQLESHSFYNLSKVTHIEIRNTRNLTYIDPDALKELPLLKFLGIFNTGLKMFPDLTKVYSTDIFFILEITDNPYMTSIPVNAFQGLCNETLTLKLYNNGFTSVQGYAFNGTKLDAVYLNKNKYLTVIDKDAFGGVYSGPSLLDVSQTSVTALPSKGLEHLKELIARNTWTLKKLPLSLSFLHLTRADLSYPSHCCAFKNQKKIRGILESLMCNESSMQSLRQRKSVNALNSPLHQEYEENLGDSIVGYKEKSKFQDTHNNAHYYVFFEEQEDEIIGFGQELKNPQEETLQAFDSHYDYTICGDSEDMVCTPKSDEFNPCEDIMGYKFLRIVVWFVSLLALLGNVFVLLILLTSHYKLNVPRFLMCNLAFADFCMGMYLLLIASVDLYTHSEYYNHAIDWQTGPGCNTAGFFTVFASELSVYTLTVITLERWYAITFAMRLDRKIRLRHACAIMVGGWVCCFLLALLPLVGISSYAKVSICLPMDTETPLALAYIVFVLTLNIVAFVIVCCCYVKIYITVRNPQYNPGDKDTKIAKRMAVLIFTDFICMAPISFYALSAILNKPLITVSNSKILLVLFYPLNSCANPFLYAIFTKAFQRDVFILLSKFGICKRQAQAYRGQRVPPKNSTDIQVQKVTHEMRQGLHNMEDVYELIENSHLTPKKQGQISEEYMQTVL
# How it was run: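 HEK293 cells transfected with human TSHR, suspended in HEPES-buffered HBSS with 70 uM RO 20-1724, were treated with compounds plus TSH at EC80 (4 nM final). cAMP was measured by competitive HTRF (cryptate anti-cAMP antibody, cAMP-d2 acceptor).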
# [5] = biological target: ATP-dependent 6-phosphofructokinase (Trypanosoma brucei brucei) (UniProt O15648); test: qHTS Assay to Find Inhibitors of T. brucei phosphofructokinase: hit validation (AID 492961);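 further: luminescence reports ADP formed as PFK phosphorylates fructose-6-phosphate with ATP; series mostly up to about 51 µM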
# Chain of ATP-dependent 6-phosphofructokinase (Trypanosoma brucei brucei) (O15648 whole entry, looked up): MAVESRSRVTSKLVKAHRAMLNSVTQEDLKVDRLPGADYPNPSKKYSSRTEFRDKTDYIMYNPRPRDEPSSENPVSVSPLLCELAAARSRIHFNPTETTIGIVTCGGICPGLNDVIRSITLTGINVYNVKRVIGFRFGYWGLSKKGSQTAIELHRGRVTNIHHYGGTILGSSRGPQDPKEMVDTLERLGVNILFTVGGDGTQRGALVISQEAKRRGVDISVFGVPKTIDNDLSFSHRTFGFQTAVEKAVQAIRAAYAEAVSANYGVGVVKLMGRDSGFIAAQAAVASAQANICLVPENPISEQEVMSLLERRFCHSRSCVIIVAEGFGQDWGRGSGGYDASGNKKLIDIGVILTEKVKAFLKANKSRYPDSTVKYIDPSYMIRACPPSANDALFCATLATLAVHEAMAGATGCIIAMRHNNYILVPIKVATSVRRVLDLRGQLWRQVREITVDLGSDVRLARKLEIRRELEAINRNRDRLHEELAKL
# How it was run: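 Reaction: 0.1 M triethanolamine pH 8.0, 5 mM MgCl2, F6P 0.5 mM, ATP 0.1 mM, PFK 1.25 nM, 45 min RT. Read-out: ADP-Glo luminescence. Analysis: concentration-response fits, classed by r2 and efficacy.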
# [6] = biological target: Thyrotropin-releasing hormone receptor (Homo sapiens) (UniProt P34981); test: qHTS for Small Molecule Agonists and Allosteric Enhancers of Human TRH Receptor: Validation Screen for Agonists (AID 493127;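 active means calcium activation more than 3 SD above the typical response in the agonist read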); settings: TRH receptor agonist cell assay; at 2 µM; stronger effect = higher value
# Chain of Thyrotropin-releasing hormone receptor (Homo sapiens) (P34981 whole entry, looked up): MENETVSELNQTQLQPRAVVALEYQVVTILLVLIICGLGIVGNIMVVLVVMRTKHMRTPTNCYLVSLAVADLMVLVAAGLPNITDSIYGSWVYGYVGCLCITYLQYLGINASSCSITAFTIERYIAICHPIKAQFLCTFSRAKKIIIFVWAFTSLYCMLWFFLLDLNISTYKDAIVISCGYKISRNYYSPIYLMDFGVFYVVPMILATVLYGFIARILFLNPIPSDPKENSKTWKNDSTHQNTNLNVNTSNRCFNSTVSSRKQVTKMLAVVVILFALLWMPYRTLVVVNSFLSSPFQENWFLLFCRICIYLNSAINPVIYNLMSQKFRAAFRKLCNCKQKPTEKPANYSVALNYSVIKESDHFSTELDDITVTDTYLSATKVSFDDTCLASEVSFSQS
# How it was run: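 TRHR cells loaded with fluo-8 calcium dye; FDSS kinetic fluorescence (Ex 480/Em 530) read at 1 s/cycle after 23 nL compound addition. Agonist-mode calcium response recorded before the 10 nM TRH (EC20) addition.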
# [7] = Quantitative high throughput screen for delayed death inhibitors of the malarial parasite plastid, 96 hour incubation (AID 488745); further: series mostly up to about 29 µM; nearly all actives have a fitted effect of over 70% in size
# How it was run: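 Luciferase-expressing P. falciparum in erythrocytes (2% hematocrit, 0.1% parasitemia) incubated with compound for 96 h at 37 C, 5% CO2, in RPMI 1640 with 0.5% Albumax. Growth inhibition read as decreased luminescence.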
# [8] = biological target: DNA polymerase III PolC-type (Bacillus subtilis (strain 168)) (UniProt P13267); test: qHTS Validation Assay for the Inhibitors of DNA Replication in Gram-Positive Bacteria (AID 485295);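 further: PicoGreen fluorescence of double-stranded DNA made on primed circular M13 template; series mostly up to about 57 µM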
# How it was run: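 Reconstituted B. subtilis holoenzyme (Pol III, beta clamp, SSB, primase) was preincubated with compound at room temperature, then given single-stranded circular M13Gori plus dNTPs and NTPs. EDTA-containing PicoGreen stopped the reaction, and dsDNA product was read by fluorescence.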
# [9] = biological target: Tumor susceptibility gene 101 protein (Homo sapiens) (UniProt Q99816); test: qHTS Validation Assay for Iinhibitors of HIV-1 Budding by Blocking the Interaction of PTAP/TSG101 (AID 485342; calls by dose curve)
# How it was run: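 Tsg101 binding domain (10 uM final) in pH 7.5 HEPES/NaCl/Tween 20/EDTA/TCEP buffer was mixed with pin-transferred compounds, then FITC-labeled PTAP peptide (50 nM final) was added; after 20 min at r.t., fluorescence polarization was read.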
# [10] = qHTS Validation Assay to Find Inhibitors of Chronic Active B-Cell Receptor Signaling (AID 485345; active means well fitted curve in the direction sought with a large enough effect in the main read-out, with a control signal flat, not every such curve was filed as active)
# How it was run: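 TMD8 ABC-DLBCL cells with dox-inducible green luciferase–IκBα fusion and red native luciferase; compounds 46 uM–3 nM, 4 h at 37C with doxycycline in 0.5% FBS IMDM. Green/red ratio normalized to basal and 10 uM MG-132.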
# [11] = biological target: Beta-2 adrenergic receptor (Homo sapiens) (UniProt P07550); test: qHTS validation assay of beta-arrestin-biased ligands of beta2-adrenergic receptor (AID 485366)
# How it was run: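 Arrestin-recruitment (Tango) reporter: ligand-bound beta2-AR recruits beta-arrestin, releasing tTA, which upregulates luciferase. Titrations of up to 46 microM incubated 18 hr at 37 degrees C before luminescent readout.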
# [12] = biological target: Thioredoxin reductase 1, cytoplasmic (Rattus norvegicus) (UniProt O89049); test: qHTS Assay for Substrates of Mammalian Selenoprotein Thioredoxin Reductase 1 (TrxR1) (AID 488772);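 further: NADPH fluorescence in the first read after selenite addition and not the 8 min delta; series mostly up to about 57 µM; a drop in NADPH fluorescence below the no-compound background marks a TrxR1 substrate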
# How it was run: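 Quantitative HTS in Tris-HCl buffer at pH 7.5 with EDTA and Tween-20, using rat TrxR1, 400 uM NADPH and 400 uM selenite (final). A fall in initial NADPH fluorescence relative to background marked substrate behaviour.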
# [13] = biological target: Flap endonuclease 1 (Homo sapiens) (UniProt P39748); test: qHTS Validation Assay for the Inhibitors of Human Flap endonuclease 1 (FEN1) (AID 488816)
# Chain of Flap endonuclease 1 (Homo sapiens) (P39748 whole entry, looked up): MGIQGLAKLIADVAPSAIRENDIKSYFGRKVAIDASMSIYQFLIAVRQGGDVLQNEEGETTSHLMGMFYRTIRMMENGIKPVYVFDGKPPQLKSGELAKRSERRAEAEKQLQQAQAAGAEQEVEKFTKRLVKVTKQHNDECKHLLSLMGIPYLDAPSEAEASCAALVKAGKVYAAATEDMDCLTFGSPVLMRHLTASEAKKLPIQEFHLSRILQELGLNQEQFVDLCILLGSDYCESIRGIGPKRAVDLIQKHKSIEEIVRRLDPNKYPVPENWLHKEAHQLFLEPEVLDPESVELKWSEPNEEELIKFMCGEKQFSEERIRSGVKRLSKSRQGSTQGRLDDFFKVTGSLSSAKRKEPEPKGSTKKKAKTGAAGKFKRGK
# How it was run: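 FEN1, dispensed as a 10 nM reagent, was preincubated with pin-transferred compounds for 15 min at room temperature before substrate was added (50 nM final). Plates were read at 0 and 15 min, and a four-parameter Hill equation was fitted to the concentration-response data.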
# [14] = biological target: Methanococcus maripaludis chaperonin (MmCpn) (UniProt Q6LX38); test: High-Throughput Screening for Modulators of Cytosolic Chaperonin Activity: MmCpn Primary Screen (AID 488978);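 further: 50 nM MmCpn enzyme hydrolysing 30 µM ATP at 37 °C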
# How it was run: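 MmCpn (50 nM final) was preincubated with compound 5 min at RT, then 30 uM ATP (final) was added and the reaction ran 10 min at 37C. ADP produced was detected by Transcreener HTRF (ex 320 nm; em 590/665 nm).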
# [15] = biological target: D(1A) dopamine receptor (Homo sapiens) (UniProt P21728); test: HTS Assay for Allosteric Agonists of the Human D1 Dopamine Receptor: Primary Screen for Agonists (AID 488981)
# Chain of D(1A) dopamine receptor (Homo sapiens) (P21728 whole entry, looked up): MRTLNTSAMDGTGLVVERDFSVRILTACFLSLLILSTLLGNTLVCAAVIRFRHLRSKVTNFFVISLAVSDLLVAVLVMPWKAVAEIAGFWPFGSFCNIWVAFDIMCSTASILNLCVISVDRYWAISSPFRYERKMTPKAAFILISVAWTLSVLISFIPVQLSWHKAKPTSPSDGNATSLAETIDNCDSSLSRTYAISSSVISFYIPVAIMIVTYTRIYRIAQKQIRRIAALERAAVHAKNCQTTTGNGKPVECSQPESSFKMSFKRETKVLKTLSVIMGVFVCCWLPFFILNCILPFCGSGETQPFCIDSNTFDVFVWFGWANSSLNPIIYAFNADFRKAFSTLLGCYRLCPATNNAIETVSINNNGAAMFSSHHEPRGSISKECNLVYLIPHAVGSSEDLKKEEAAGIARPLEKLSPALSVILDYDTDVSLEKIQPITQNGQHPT
# How it was run: (§1)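 Tetracycline-induced HEK293 T-REx cells force-coupled to calcium signalling were incubated overnight at 30 C and dye-loaded at room temperature. Calcium flux over 180 s after compound addition flagged agonists; a further 180 s read after EC20 dopamine flagged potentiators.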
# [16] = biological target: D(1A) dopamine receptor (Homo sapiens) (UniProt P21728); test: HTS Assay for Allosteric Agonists of the Human D1 Dopamine Receptor: Primary Screen for Potentiators (AID 488982)
# How it was run: as §1
# [17] = biological target: D(1A) dopamine receptor (Homo sapiens) (UniProt P21728); test: HTS Assay for Allosteric Agonists of the Human D1 Dopamine Receptor: Primary Screen for Antagonists (AID 488983);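 further: calcium flux response to an EC80 dopamine challenge measured with no-wash dye; nearly all actives have a fitted effect of over 65% in size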
# How it was run: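 Tetracycline-induced HEK293 T-REx D1 line, force-coupled to calcium flux, read with no-wash calcium dye. Compound added after 10 s baseline, read 180 s for agonism, then EC80 dopamine added and read a further 180 s.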
# [18] = Validation screen for small molecules that induce genotoxicity in human embryonic kidney (HEK293T) cells expressing luciferase-tagged ELG1 (AID 493106); settings: luminescence; further: potency means the concentration at half of the fitted maximal effect
# How it was run: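 HEK293T cells expressing luciferase-tagged ELG1, 2,000 cells/well, exposed to compound 16 hr at 37 °C, 5% CO2. Luciferase read after ONE-Glo, 30 min at room temperature; increased signal indicates genetic stress.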
# [19] = Nrf2 qHTS screen for inhibitors: Validation (AID 493153; active means well fitted inhibition curve with a large enough effect in the main read-out, with a control signal flat, not every such curve was filed as active); settings: viability change: measured here: cytotoxicity max response
# How it was run: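 A549 cells carrying ARE-firefly luciferase reporter, 5000 cells/well in 5% FBS OPTI-MEM, treated with compound over a concentration series for 18-24 h at 37 C. Luciferase luminescence gave Nrf2 activity; CellTiter-Fluor fluorescence gave viability.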
# [20] = biological target: Tyrosyl-DNA phosphodiesterase 1 (Homo sapiens) (UniProt Q9NUW8); test: Confirmation Assay for Inhibitors of Tyrosyl-DNA Phosphodiesterase (TDP1) (AID 489007); settings: recombinant human TDP1 enzymatic activity, dose-response; further: potency means the concentration at half of the fitted maximal effect; nearly all actives have a fitted effect of over 40% in size
# Chain of Tyrosyl-DNA phosphodiesterase 1 (Homo sapiens) (Q9NUW8 whole entry, looked up): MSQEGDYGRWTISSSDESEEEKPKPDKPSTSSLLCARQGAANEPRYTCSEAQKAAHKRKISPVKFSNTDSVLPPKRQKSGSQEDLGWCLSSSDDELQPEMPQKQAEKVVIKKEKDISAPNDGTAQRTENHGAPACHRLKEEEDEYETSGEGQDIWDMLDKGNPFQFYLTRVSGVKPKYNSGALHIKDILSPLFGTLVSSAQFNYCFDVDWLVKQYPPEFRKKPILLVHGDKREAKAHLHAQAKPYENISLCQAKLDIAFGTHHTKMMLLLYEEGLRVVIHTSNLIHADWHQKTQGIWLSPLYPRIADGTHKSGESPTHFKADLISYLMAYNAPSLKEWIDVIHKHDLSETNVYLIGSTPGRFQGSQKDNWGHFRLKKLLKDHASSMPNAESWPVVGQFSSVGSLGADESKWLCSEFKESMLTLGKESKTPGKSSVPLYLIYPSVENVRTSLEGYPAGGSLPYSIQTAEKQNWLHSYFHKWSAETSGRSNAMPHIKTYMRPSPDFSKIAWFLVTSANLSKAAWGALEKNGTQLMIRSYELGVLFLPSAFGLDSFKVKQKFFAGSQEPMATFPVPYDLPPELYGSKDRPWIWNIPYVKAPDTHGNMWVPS
# How it was run: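 Recombinant human Tdp1 (1 nM final), expressed in E. coli, preincubated 15 min with compound. Then 15 nM 5'-biotin/3'-phosphotyrosine-FITC DNA substrate added for 5 min at room temperature. AlphaScreen beads (10 ug/ml) added for 10 min; cleavage gives signal loss.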
structure (smiles),measurement,setting,value
O=c1[nH]c(=O)n([C@H]2C[C@H](O)[C@@H](CO)O2)cc1/C=C/Br,outcome,[1],inactive
same,outcome,[2],inactive
same,outcome,[3],inactive
same,outcome,[4],inactive
same,Potency,[5],inactive
same,activation,[6],0.938% (inactive)
CC(C)O,Potency,[5],inactive
O=C(/C=C/c1cccc(F)c1)NC1CC1,Potency,[5],inactive
O=C1NCCN1c1ncc([N+](=O)[O-])s1,Potency,[5],inactive
COc1ccc(C[C@H](C)NC[C@@H](O)c2ccc(O)c(NC=O)c2)cc1,Potency,[5],inactive
Cc1cc(C)c(NC(=O)C[C@H](CC(=O)O)c2cccc3ccccc23)c(C(=O)N2CCC3(CCCC3)CC2)c1,outcome,[7],inactive
same,outcome,[1],inactive
same,outcome,[2],inactive
same,outcome,[3],inactive
same,outcome,[4],inactive
same,Potency,[5],inactive
same,activation,[6],0.125% (inactive)
CC1=CCC2CC1C2(C)C (centres undefined),Potency,[5],inactive
CC(=O)Oc1cccc(C(=O)O)c1OC(C)=O,Potency,[5],inactive
CC(C)(C)c1ccc2c(S(=O)(=O)O)c(C(C)(C)C)ccc2c1,Potency,[5],inactive
O=C(O)Cc1cc(I)c(Oc2ccc(O)c(I)c2)c(I)c1,Potency,[5],inactive
COc1ccc(C(=O)c2ccc(C)cc2)c(O)c1,Potency,[5],inactive
CN1C(=O)C[C@@H](C(=O)N[C@@H](Cc2cnc[nH]2)C(=O)N2CCC[C@H]2C(N)=O)NC1=O,Potency,[5],inactive
CC(C)OC(=O)Nc1ccc2nc(-c3cscn3)[nH]c2c1,Potency,[5],inactive
Cc1nc(NS(=O)(=O)c2ccc(N)cc2)nc(C)c1Br,Potency,[5],inactive
C[C@H](N)C(=O)N[C@@H](C)P(=O)(O)O,Potency,[5],inactive
Oc1ccc(/C=C/c2cc(O)cc(O)c2)cc1,outcome,[8],inactive
same,outcome,[9],inactive
same,outcome,[10],inactive
same,outcome,[11],inactive
same,outcome,[12],inactive
same,outcome,[13],inactive
same,outcome,[2],inactive
same,outcome,[14],inactive
same,outcome,[3],inactive
same,outcome,[4],inactive
same,outcome,[15],inactive
same,outcome,[16],inactive
same,outcome,[17],inactive
same,Potency,[18],2.91 µM (active)
same,activation,[6],0.812% (inactive)
same,outcome,[19],inactive
same,viability change,[19],-6.91%
C=C(C)C1CC=C(C)CC1 (centres undefined),Potency,[5],inactive
CC[C@H]1OC(=O)[C@H](C)[C@@H](O[C@H]2C[C@@](C)(OC)[C@@H](O)[C@H](C)O2)[C@H](C)[C@@H](O[C@@H]2O[C@H](C)C[C@H](N(C)C)[C@H]2O)[C@](C)(O)C[C@@H](C)CN(C)[C@H](C)[C@@H](O)[C@]1(C)O,Potency,[5],inactive
Cn1c(=O)c2c(ncn2CCOC(=O)C(C)(C)Oc2ccc(Cl)cc2)n(C)c1=O,Potency,[5],inactive
CC(C)=CCC/C(C)=C/C=C/C(C)=C/C=C/C(C)=C/C=C/C=C(C)/C=C/C=C(C)/C=C/C=C(\C)CCC=C(C)C,Potency,[5],inactive
CCOc1cc(-c2nccc3cc(OC)c(OC)cc23)cc(OCC)c1OCC,Potency,[5],inactive
CC(C)(Oc1ccc(C2CCCc3ccccc32)cc1)C(=O)O (centres undefined),Potency,[5],inactive
C=Cc1ccc(S(=O)(=O)O)cc1,Potency,[20],12.6 µM (active)
same,Potency,[5],inactive
Cc1ccc(S(=O)(=O)O)cc1C,Potency,[5],inactive
C[C@@](Cc1ccc(O)c(O)c1)(NN)C(=O)O,outcome,[2],inactive
same,outcome,[3],inactive
same,outcome,[4],inactive
same,activation,[6],0.562% (inactive)
C#C[C@]1(O)CC[C@@H]2[C@H]3CCC4=CC(=O)CC[C@H]4[C@H]3C(=C)C[C@@]21CC,Potency,[5],inactive
CC1=CC(=C(c2ccc(N)cc2)c2ccc(N)cc2)C=CC1=N,Potency,[5],inactive
CO/N=C(\C(=O)N[C@@H]1C(=O)N2C(C(=O)[O-])=C(C[n+]3cccc4c3CCC4)CS[C@H]12)c1csc(N)n1,Potency,[5],inactive
Cc1cc(C(=O)NCCc2ccc(S(=O)(=O)NC(=O)NN3CCCCCC3)cc2)no1,Potency,[5],inactive
CS(=O)(=O)OCC(O)C(O)COS(C)(=O)=O (centres undefined),Potency,[5],inactive
O=C(O)c1cc(N=Nc2ccc(O)c(C(=O)O)c2)ccc1O,Potency,[5],inactive
CC(C)CCCCCCc1ccc(O)cc1,Potency,[5],inactive
COc1cc(C)c(/C=C/C(C)=C/C=C/C(C)=C/C(=O)O)c(C)c1C,Potency,[5],inactive
C[C@]12CC[C@@H]3c4ccc(OC(=O)c5ccccc5)cc4CC[C@H]3[C@@H]1CC[C@@H]2O,Potency,[5],inactive
O=C(NCCNCC(O)COc1ccc(O)cc1)N1CCOCC1 (centres undefined),outcome,[7],inactive
same,outcome,[1],inactive
same,outcome,[2],inactive
same,outcome,[3],inactive
same,outcome,[4],inactive
same,activation,[6],1% (inactive)
Cn1nnnc1SCC1=C(C(=O)O)N2C(=O)[C@@H](NC(=O)[C@H](O)c3ccccc3)[C@H]2SC1,Potency,[20],3.98 µM (active)
O=C(c1cc2ccccc2o1)N1CCN(Cc2ccccc2)CC1,Potency,[5],inactive
CC(/C=C/C=C(\C)C(=O)O[C@@H]1O[C@H](CO[C@@H]2O[C@H](CO)[C@@H](O)[C@H](O)[C@H]2O)[C@@H](O)[C@H](O)[C@H]1O)=C\C=C\C=C(C)\C=C\C=C(/C)C(=O)O[C@@H]1O[C@H](CO[C@@H]2O[C@H](CO)[C@@H](O)[C@H](O)[C@H]2O)[C@@H](O)[C@H](O)[C@H]1O,Potency,[5],inactive
